The list is not random: actives were taken first. Their share in the collection is about 21%.
NS1 inh: blocks influenza NS1 protein function; 270,000 compounds, 0.4% hits; Potency, µM (series often up to 46.1 µM), for the others: at the top dose activity, positive = more growth; AID 2326; calls by dose curve; also: potency is read from the fitted curve at half-maximal effect; actives are rising curves; nearly all actives have a fitted effect of over 50% in size
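S. cerevisiae expressing influenza A NS1, grown in glucose, washed, then diluted 1:100 into pH 6.0 -URA galactose medium with 23 nl compound. Growth recovery read as OD600; NS1-free strain serves as control.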
CHX counter: counter-screen hit for Shiga toxin inhibitors, cycloheximide; cell reporter, cycloheximide protein synthesis inhibition counterscreen; max response, %; 300,000 compounds, 12% hits; AID 2314; in the data active = max response mostly above about 13%, no sharp cut-off; inactive = mostly below about 14%; also: read at 38.3 µM for the half of the compounds with a filed dose; 0% is about no effect
Shiga toxin inh: Shiga toxin inhibition | 290,000 compounds, 9.2% hits | AID 2315 | Vero cells, Shiga toxin protein synthesis inhibition reporter | inhibition, % at 38.7 µM; in the data active = inhibition mostly above about 28%, no sharp cut-off; inactive = mostly below about 43%; also: 0% is about no effect
Pf growth 96h: P. falciparum growth inhibition at 96 hours; 320,000 compounds, 6.9% hits; AID 504834; P. falciparum luciferase reporter growth, 96 h; Potency, µM (highest dose often 28.7 µM), without a hit: at the top dose activity change, negative = inhibition, most hits filed as inhibitors; also: potency is read from the fitted curve at half-maximal effect; % is scaled to controls: 0 for no effect and ±100 for the full control effect
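Two-generation exposure (96 h) targets delayed-death phenotype. Reporter parasites carrying integrated firefly luciferase, in red cells at 2% hematocrit and 0.05% parasitemia final, kept at 37 C, 5% CO2; luminescence loss indicates inhibition.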
Pf growth 48h: P. falciparum growth inhibition at 48 hours (one generation) | P. falciparum luciferase growth in erythrocytes, 48 h | Potency, µM (titrated, usually from 28.7 µM), inactives show top-dose activity change, negative = inhibition, usual class: inhibitors | 310,000 compounds, 5.9% hits | AID 504832; also: potency is read from the fitted curve at half-maximal effect; % is scaled to controls: 0 for no effect and ±100 for the full control effect
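In quantitative HTS format, infected erythrocytes bearing luciferase-reporter parasites were treated for a single generation at 37 C. Luminescence after adding detection reagent served as the growth measure.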
Sm TGR inh: blocks Schistosoma mansoni thioredoxin glutathione reductase. Q962Y6. purified TGR, DTNB reduction, TNB absorbance 405 nm. Potency, µM (series often up to 114 µM), for the others: top-dose activity change, negative = inhibition, actives largely listed as inhibitors. 360,000 compounds, 3% hits; also: potency is read from the fitted curve at half-maximal effect; % is scaled to controls: 0 for no effect and ±100 for the full control effect; nearly all actives have a fitted effect of over 60% in size
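Kinetic colorimetric format: TGR-catalysed, NADPH-driven DTNB reduction monitored via TNB absorbance. Enzyme dispensed at 20 nM; compound exposure 15 min at room temperature before reaction start.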
Starred values were filed as active, the others as inactive; i = inactive; ? = inconclusive; · = no result given; ! = not confirmed by another sample; [ ] = remark or other dose. Unless noted, calls follow the shape of the dose curve; as a rule, active = well fitted curve in the direction sought with a large enough effect; inconclusive = small, poorly fitted or top-dose-only effect, or another doubt; inactive = no such curve, though single readings can be large; an effect the other way counts as inactive or inconclusive.

SMILES | NS1 inh | CHX counter | Shiga toxin inh | Pf growth 96h | Pf growth 48h | Sm TGR inh
O=C(NC(=S)Nc1ccccc1)c1ccc(Br)o1 | 2.8% | 36.4* | 78.6* | 118.5% | 89.2% | ?
CCOc1ccc(-c2csc(/C(C#N)=C\c3ccc(O)c([N+](=O)[O-])c3)n2)cc1 | -4.5% | 1.8 | 13.0 | 5.22µM* | ? | -19.7%
O=C(CSc1nnc(NC(=O)c2ccccc2C(=O)O)s1)Nc1ccccc1Cl | · | -1.8 | -1.6 | 13.1µM* | -26.6% | -6.9%
CCCOc1cccc(/C=N/NC(=O)c2csc(C)c2C)c1 | 0.6% | 14.0 | 2.3 | ? | · | 0.8%
Cc1ccc(N(C(=O)c2csnn2)C(C(=O)NC(C)(C)C)c2ccncc2)cc1 (centres undefined) | 5.9% | 9.1 | -14.9 | -0.3% | -2.0% | -23.1%
CCN(CC)c1ccc(NC(=O)c2ccc(Br)o2)c(C)c1 | -2.1% | 16.2 | 27.9* | · | 7.38µM* | -16.2%
CCCC[C@H](O)c1ccccc1 | · | · | · | ? | 1.4% | ·
CC1CCN(Cc2c(O)ccc3c2O/C(=C\c2ccco2)C3=O)CC1 | 8.91µM* | -1.2 | -9.7 | 10.4µM* | 14.7µM* | 1µM*
Cc1ccc(C)c(NC(=O)Cn2ncc3c([nH]c4ccccc43)c2=O)c1 | · | · | · | · | · | -9.2%
CCCCCCC(=O)N/N=C/c1c(O)n(CCc2ccccc2)c(=O)[nH]c1=O | -3.0% | -2.7 | 1.4 | 9.2% | -6.6% | -8.2%
OC[C@@H](O)[C@@H](O)[C@@H](O)[C@@H](O)c1nc2ccc(Cl)cc2[nH]1 | 1.0% | · | · | · | · | ·
COc1cc(OC)cc(C(=O)NC(C(=O)Nc2ccc(N3CCOCC3)cc2)C(C)C)c1 (centres undefined) | · | · | · | -15.4% | ? | 0.1%
CCOC(=O)CCSc1nc(C)c2cc(C)c(C)cc2n1 | 0.3% | 29.7* | 43.5* | -27.6% | 5.9% | -13.6%
COc1cc(NC(=O)CC2NCCNC2=O)cc(OC)c1 (centres undefined) | 2.6% | 11.9 | -7.3 | -8.4% | ? | 10.8%
O=C(NCCCN1CCOCC1)Nc1ccc(Cc2ccc(NC(=O)NCCCN3CCOCC3)cc2)cc1 | -8.1% | -5.2 | -12.6 | 1.65µM* | 2.62µM* | 0.6%
Cc1ccsc1C1Nc2ccccc2-c2nc3ccccc3n21 (centres undefined) | -32.2% | 76.1* | 132.3* | 82.3% | 58.6% | -7.7%
Cc1ccc(C(=O)Nc2ccccc2)cc1S(=O)(=O)N1CCN(C)CC1 | -2.9% | 2.0 | 3.2 | ? | ? | -10.2%
COc1ccc(CCC(=O)Nc2ccccc2C(F)(F)F)cc1 | 7.2% | -1.2 | 27.9 | 51.0% | 0.9% | 9.6%
COc1ccccc1CCC(=O)N1CCN(S(=O)(=O)c2cc(C(F)(F)F)ccc2Cl)CC1 | · | · | · | 3.7µM* | ? | 2.3%
CCCn1nnc(NC(=O)c2ccc(OC)cc2)n1 | 0.3% | 37.2* | 43.3 | 167.7% | · | -1.1%
NS(=O)(=O)c1ccc(N/C=C\C(=O)c2ccc(F)cc2)cc1 | -1.2% | 29.3* | 64.5* | ? | 213.6% | 1.1%
Cc1nc(SC2CC(=O)N(c3ccccc3)C2=O)nc2c1CCCC2 (centres undefined) | -21.5% | 11.7 | 4.8 | ? | 6.0% | -22.6%
CCC1(c2ccccc2)NC(=S)N(c2ccc(C)c(C)c2)N1 (centres undefined) | 2.0% | 39.7* | 36.0* | 11.9% | 24.5% | 1.6%
O=C(O)C(Sc1ccc(Cl)cc1)Sc1ccc(Cl)cc1 | -12.1% | · | · | · | · | ·
COc1cc(C(=O)N/N=c2/sc3ccccc3n2C)cc(OC)c1OC | 0.1% | -2.4 | -3.9 | ? | 15.0% | 0.3%
SMILES | NS1 inh | CHX counter | Shiga toxin inh | Pf growth 96h | Pf growth 48h | Sm TGR inh
O=C(NCc1ccco1)c1ccc(Cl)c(S(=O)(=O)N2CCOCC2)c1 | 1.4% | 9.6 | 13.6 | · | 2.33µM* | -13.7%
Cc1ccc(C)c(NC(=O)CCN2CCc3ccccc3C2)c1 | 4.4% | -4.8 | -10.7 | 0.0% | 13.1µM* | ·
O=C(NCc1ccccc1C(F)(F)F)C12CN(Cc3ccccc3)CC1C(c1ccc([N+](=O)[O-])cc1)=NO2 (centres undefined) | ? | 18.2* | 40.6 | ? | 3.29µM* | -1.3%
COc1cc(Cl)ccc1OCc1cc(C(=O)N2CCC(N(C)C)C2)no1 (centres undefined) | -1.5% | 11.0 | 1.7 | ? | 5.7% | -2.1%
O=C1c2cccc3c(N4CCCCC4)ccc(c23)C(=O)N1c1ccccc1O | 4.4% | -1.0 | 19.3 | 26.2% | -4.7% | 2.9%
CCc1[nH]nc(C(=O)NC2CCCc3c2cnn3-c2cc(C)cc(C)c2)c1C (centres undefined) | -73.3% | 27.1* | 54.6* | ? | 74.8% | 2.0%
CCCn1c(CCC(=O)O)ccc1-c1cccs1 | -34.0% | 8.4 | 3.2 | 7.7% | 0.6% | 3.55µM*
CC[n+]1c(-c2ccccc2)c2cc(N)ccc2c2ccc(N)cc21 | · | -14.5 | -18.5 | 0.003µM*! | 0.0478µM* | ·
Cn1c(=O)[nH]c(=O)c2c1nc(N1CCOCC1)n2CCN1CCOCC1 | 11.4% | 1.5 | -8.0 | -11.3% | 1.85µM* | -34.9%
Cc1cc(NC(=O)c2ccc(COc3ccc(Cl)c(C)c3)o2)no1 | 10.5% | 7.5 | -3.9 | 9.28µM* | -8.7% | -17.6%
COC(=O)C1CCN(C(=O)COc2ccc(N(C)S(=O)(=O)c3ccc(C)cc3)cc2)CC1 | · | · | · | ? | 13.1µM* | -12.5%
O=C1CC(Nc2ccc(N3CCOCC3)cc2)C(=O)N1c1ccccc1 (centres undefined) | 4.8% | 9.5 | 1.7 | · | 26.8% | 35.5µM*
CCOc1ccc(NC(=O)CS(=O)(=O)c2cn(CC)c3ccccc23)cc1 | -5.4% | -1.5 | -3.1 | ? | ? | 5.4%
O=C(Nc1ccc(S(=O)(=O)N2CCOCC2)cc1)c1cc(-c2cc(Cl)ccc2O)n[nH]1 | -2.0% | -2.5 | -7.3 | 1.31µM* | 0.828µM* | 14.8%
O=C1CSC(=Nc2ccccc2[N+](=O)[O-])N1 | 1.5% | -4.2 | 10.8 | ? | -11.5% | ·
CC(=O)Nc1cccc(NC(=O)COc2ccc3c(c2)OCO3)c1 | 2.4% | 27.5* | 59.8* | 0.5% | 59.3% | 3.2%
CCc1cc(CNC(=O)c2ccc3nc(Cc4ccc(OC)c(OC)c4)oc3c2)on1 | -11.2% | 33.3 | 21.7 | 18.8% | ? | -0.9%
COc1cc(/C=N/OCC(=O)Nc2cc(C)cc(C)c2)ccc1OCc1ccc(Cl)cc1 | 2.0% | 91.9* | 107.2* | -35.8% | 172.4% | 7.5%
CCc1nnc(NC(=O)c2c(C)nn(-c3ccccc3)c2Cl)s1 | -40.3% | 42.4* | 31.0 | ? | 0.7% | 0.6%
COc1ccc(C)cc1Nc1nc2c(S(=O)(=O)c3cc(C)ccc3C)nnn2c2ccsc12 | · | · | · | · | · | -0.1%
CC1(C(=O)OCc2cc(=O)n3cc(Br)ccc3n2)CC1(Cl)Cl (centres undefined) | -4.3% | 36.4* | 77.8* | 102.9% | 296.7% | -0.5%

Bioassay records: PubChem, National Center for Advancing Translational Sciences (NCATS)
